Assay outcomes from PubChem BioAssay.
p53ts 32C kill – kills p53ts cells at the permissive temperature. 130,000 tested, 0.93% active. H1299-p53A138V at 32C, ATP luminescence viability, 24 h. Potency, µM (top dose mostly 46.1 µM), for the others: at the top dose activity change, negative = cytotoxicity, actives largely listed as cytotoxic. AID 924;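 also: potency is read from the fitted curve at half-maximal effect; 0% = DMSO and -100% = full killing by reference compound; nearly all actives have a fitted effect of over 55% in size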
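ATP-content luminescence (ATPlite) read-out after 24 h compound exposure at 32C in H1299-p53A138V cells (600/well). Tested up to 46 uM. Normalized to DMSO (0%) and 100 uM tamoxifen (100% killing); Hill-fit AC50.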
p53ts 39C tox – p53ts cell cytotoxicity, nonpermissive temperature | 130,000 tested, 1.5% active | H1299-p53A138V viability at 39C, ATP luminescence, 24 h | Potency, µM (top dose mostly 46.1 µM), inactives show at the top dose activity change, negative = cell killing, usual class: cytotoxic | AID 902; also: potency is read from the fitted curve at half-maximal effect; % is scaled to controls: 0 for no effect and ±100 for the full control effect; nearly all actives have a fitted effect of over 55% in size
Imprint erasure – genomic imprint erasure induction; Potency, µM (highest dose often 60.7 µM), for inactives: at the top dose activity change, positive = activation, most hits filed as activators; mouse ES Peg3-LacZ reporter, beta-gal luminescence, 40 h; 110,000 tested, 0.02% active; AID 1948; also: potency is read from the fitted curve at half-maximal effect
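Readout: BetaGlo luminescence (5 min, room temp) for LacZ from the normally silent maternal Peg3 allele in female Peg3LacZ-Neo ES cells. Cells 300/well, 40 h, 37C, 5% CO2. Data normalized per plate to negative controls.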
HBB splice mod – modulators of hemoglobin beta chain splicing | HBB splicing reporter cell assay, activation; EGFP reporter with mutant IVS2-654 intron; response scale: normalised to 500 nM splice-correcting PNA | Potency, µM (doses to about 46.1 µM), without a hit: at the top dose activation, hits mostly activators | 65,000 tested, 0.06% active | AID 925; also: potency is read from the fitted curve at half-maximal effect; 0% is about no effect
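HeLa cells stably expressing EGFP interrupted by mutant beta-globin intron 2 (IVS2-654), 500/well in 2% FCS. Treated with compound for 2 days at 37C. Splicing correction scored as total well GFP intensity (488 nm excitation, 500-520 nm emission); 500 nM antisense PNA served as control.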
Epigenetic mod – epigenetic modulators derepressing GFP locus in mouse cells. mouse C127i GFP locus derepression, cytometry, 30 h. Potency, µM (series often up to 46.1 µM), inactives show at the top dose GFP derepression (activation). 68,000 tested, 0.09% active; also: % of control where 0% means no effect
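Derepression screen: silenced CMV-GFP reporter in murine C127i cells, 30 h compound incubation at 37 C, washed cells imaged by laser-scanning cytometer to enumerate GFP-expressing objects of 20 to 120 um.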
Ub-GFP proteasome – ubiquitin-GFP accumulation via proteasome inhibition; Ubiquitin-GFP reporter cells, proteasome inhibition, GFP fluorescence; response scale: untreated = 0%, 10 µM MG-132 = 100%; Potency, µM (series often up to 45.9 µM), for inactives: at the top dose activation (GFP accumulation), actives largely listed as activators; 67,000 tested, under 10 active; AID 526; active = well fitted activation curve with a large enough effect, not every such curve was filed as active; inconclusive = small, poorly fitted or top-dose-only effect, or another doubt; inactive = no such curve, though single readings can be large or run the other way; also: potency is read from the fitted curve at half-maximal effect
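Proteasome blockade was scored as a rise in GFP-expressing U2OS cells carrying a ubiquitin(G76V)-GFP construct, imaged after 4 hr compound treatment at 37 °C across a 46 uM–2.9 nM series.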
Starred values were filed as active, the others as inactive; ? = inconclusive; . = no result given; [ ] = another dose, or the depositor's remark. Only some compounds are listed: those with a hit (about 1.6% of all), similar ones and a draw of the others. Unless noted, calls follow the shape of the dose curve; as a rule, active = well fitted curve in the direction sought with a large enough effect; inconclusive = small, poorly fitted or top-dose-only effect, or another doubt; inactive = no such curve, though single readings can be large; an effect the other way counts as inactive or inconclusive.

SMILES	p53ts 32C kill	p53ts 39C tox	Imprint erasure	HBB splice mod	Epigenetic mod	Ub-GFP proteasome
CSc1cccc(Nc2cc(C(=O)NCCc3ccc(Cl)cc3)c3ccccc3n2)c1	0%	?	-8%[10.9 µM]	.	.	.
Cc1cc(C(=O)Cn2nnc3ccccc3c2=O)c(C)n1Cc1cccs1	16µM*	13µM*	-30%	0%[57.5 µM]	2%	-2%
NS(=O)(=O)c1cccc2cccnc12	16%	-6%	-2%	3%	-1%	3%
Cc1cc(C)cc(NS(=O)(=O)c2ccc3[nH]cc(C(=O)NCc4ccco4)c(=O)c3c2)c1	?	2µM*	-26%	-2%	-1%	3%
CC(C)c1ccc(Nc2c(-c3ccc(N(C)C)cc3)nc3cnccn23)cc1	1%	4%	-6%[10.9 µM]	.	.	.
COc1cc(NC(=O)c2ccc(-c3nc(CSc4ccccc4)c(C)o3)cc2)cc(OC)c1	4%	-6%	-7%[10.9 µM]	.	.	.
CC(C)Sc1ncc(Cl)c(C(=O)Nc2nnc(C(C)C)s2)n1	6%	-27%	-5%[10.9 µM]	.	.	.
COCc1nn2cc(-c3ccc(C)cc3)nc2s1	10µM*	13µM*	-24%[10.9 µM]	.	.	.
COc1ccc(NC(=O)CCS(=O)(=O)c2nc(-c3ccc4c(c3)OCO4)cc(C(F)(F)F)n2)c(OC)c1	?	?	-4%[10.9 µM]	.	.	.
CN1CCN(Cc2cc(COCc3ccccc3)c3cccnc3c2O)CC1	-29%	5µM*	-24%	1%	6.3µM*	-8%
Cc1cc(NC(=O)c2ccc3c(c2)OCO3)no1	10µM*	13µM*	-78%	-1%	-1%	0%
O=C(NC1=NCCS1)Nc1ccccc1	10µM*	16µM*	-87%	1%	2%	4%
Cn1nnc(NC(=O)c2ccc3ccccc3c2)n1	?	-19%	.	.	.	.
Cc1cccc(CCNC(=O)c2ccc3c(c2)nc2n3CCCCC2)c1	13µM*	7.9µM*	-7%[10.9 µM]	.	.	.
CCCc1oc2ccc(NS(=O)(=O)c3ccc(OCC)cc3)cc2c1C(=O)OCC	?	20µM*	-17%[10.9 µM]	.	.	.
CN(C)C(=O)c1c(NC(=O)c2ccco2)sc2c1CCCCC2	-1%	19%	.	.	.	.
CCc1ccc2occ(CC(=O)Nc3c(C(=O)Nc4ccc(C)cc4)oc4ccccc34)c2c1	-29%	32µM*	-3%[10.9 µM]	.	.	.
Cc1ccc(Nc2nc3nonc3nc2Nc2cccc(C(F)(F)F)c2)cc1Cl	13µM*	10µM*	-30%[10.9 µM]	.	.	.
Cc1ccc(C(c2c(O)cc(C)n(Cc3ccco3)c2=O)N2CCC(C)CC2)cc1 (stereo unspecified)	10%	-14%	26%[10.9 µM]	.	.	.
CCOC(=O)c1[nH]c(C)c(CCC(=O)N2CCN(c3cccc(OC)c3)CC2)c1C	3%	-14%	-2%[10.9 µM]	.	.	.
CN(C)Cc1ccccc1-c1nc(NCc2ccccc2)c2ccccc2n1	-24%	-25%	-22%	-1%	-3%[9.22 µM]	-1%
C/C(=C\C(=O)c1ccc(C)o1)Nc1ccc2c(c1)OCO2	-5%	1%	-12%	1%	0%	-12%
COc1ccc(Nc2cc(C(=O)NCCCN(C)C3CCCCC3)c3ccccc3n2)cc1	-5%	13µM*	-12%[10.9 µM]	.	.	.
C#C[C@@]1(O)CC[C@H]2[C@H]3CCC4=Cc5oncc5C[C@]4(C)[C@@H]3CC[C@@]21C	.	.	.	-1%	-1%	-4%
CCC(=C(CC)c1ccc(O)cc1)c1ccc(O)cc1	12%[20.6 µM]	30%[20.6 µM]	-3%[16.8 µM]	0%[20.6 µM]	-3%[20.6 µM]	-7%[20.5 µM]
SMILES	p53ts 32C kill	p53ts 39C tox	Imprint erasure	HBB splice mod	Epigenetic mod	Ub-GFP proteasome
CCOc1ccccc1N1CC(c2nc3ccccc3n2CCCCOc2cc(C)ccc2C)CC1=O (stereo unspecified)	?	?	-8%[10.9 µM]	.	.	.
Cc1cc(OCCn2c(C3CC(=O)N(Cc4ccc(F)cc4)C3)nc3ccccc32)ccc1Cl (stereo unspecified)	-1%	0%	10%[10.9 µM]	.	.	.
O=C(CSc1nc(-c2ccccc2)no1)N1CCN(c2ccccc2F)CC1	-1%	-16%	24%[10.9 µM]	.	.	.
COc1ccc(CCNC(=O)Cn2c(=O)c3cccn3c3ccccc32)cc1OC	-21%	16µM*	-3%[10.9 µM]	.	.	.
CCCn1nnc(NC(=O)c2ccc(OCC)c(Cl)c2)n1	5%	-9%	-3%	-1%	2%	1%
CN(c1ccccc1)S(=O)(=O)c1ccc(NC(=O)c2nc(S(C)(=O)=O)ncc2Cl)cc1	?	3.2µM*	-39%[10.9 µM]	.	.	.
CC(C)CCNc1nc2c(-c3ccccc3)nnn2c2ccccc12	-2%	0%	-11%[10.9 µM]	.	.	.
COc1cc(NC(=O)CSc2nc(-c3cccs3)cc(C(F)(F)F)n2)cc(OC)c1OC	9%	-8%	-15%[10.9 µM]	.	.	.
Cc1ccc(NC(=O)C2CCN(c3nnc(C)c4c(C)n(-c5ccccc5)nc34)CC2)cc1Cl	10%	31%	2%[10.9 µM]	.	.	.
COc1ccc(S(=O)(=O)Nc2cccc(-c3ccc(N4CCC(C)CC4)nn3)c2)cc1OC	3.2µM*	2.5µM*	-16%[10.9 µM]	.	.	.
COC1=CC(=O)C(C(=O)c2ccccc2)=CC1=O	?	?	18%	.	.	.
CC(=O)c1cccc(NC(=O)c2cc3ccccn3n2)c1	13µM*	13µM*	-72%	-1%	2%	-9%
CCOC(=O)c1c(-c2ccccc2)oc2ccc(NS(=O)(=O)c3ccccc3)cc12	43%	16µM*	-26%[10.9 µM]	.	.	.
COc1ccc(C(=O)NCC(c2ccc(N(C)C)cc2)N2CCc3ccccc32)cc1 (stereo unspecified)	-13%	10µM*	-15%[10.9 µM]	.	.	.
c1cncc(-c2nnc(-c3cccs3)o2)c1	-2%	4%	-47%	0%[57.5 µM]	0%	-7%
CCc1ccccc1N(CC)C(=O)c1cc2c(s1)-c1ccccc1OC2	4%	-11%	-18%[10.9 µM]	.	.	.
CCS(=O)(=O)c1ncc(Cl)c(C(=O)Nc2ccccc2)n1	?	4µM*	-38%[10.9 µM]	.	.	.
Cc1cc(NC(=O)c2ccc3c(c2)OCCO3)no1	1.6µM*	2µM*	-88%	1%	-3%	9%
CCn1cc(C(=O)NCCc2ccc(OC)c(OC)c2)c(=O)c2cc(S(=O)(=O)N3CCC(C)CC3)ccc21	8%	0%	8%[10.9 µM]	.	.	.
O=C(Nc1ccc2c(c1)nc1n2CCOC1)c1ccccc1	13µM*	16µM*	-52%	1%[0.369 µM]	0%	.
